# Measured values published in PubChem BioAssay (EPA / NIEHS).
# Values joined by “and” are separate entries in the source; they are usually repeats but may differ in a detail not shown here. Equal entries are not always repeated. Some compounds were tested as several samples or in several runs, with calls that do not always agree. Active and inactive are the calls of the source. How the source made its calls: active means hit-call score of the fitted dose curve at least 0.9, where 1 is the maximum; inactive means score below 0.9.
# What was measured:
# [1] = biological target: CCAAT/enhancer-binding protein beta (Homo sapiens) (UniProt P17676); test: ATG_C_EBP_CIS: Attagene CIS-FACTORIAL HepG2 Assay for human CCAAT/Enhancer Binding Protein (C/EBP) beta (AID 2282927); conditions: HepG2 Attagene cis-factorial transcription factor reporter; actives raise or lower the signal
# Summary of the method: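 Endogenous C/EBPb-driven reporter transcripts measured in transfected human HepG2 cells at 24 h via RT-PCR and capillary electrophoresis of labelled fragments. Activity fitted in both directions relative to DMSO baseline.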
# [2] = ATG_CMV_CIS: Attagene CIS-FACTORIAL HepG2 Assay for human CMV (Internal Marker) (AID 2282928); conditions: HepG2 CMV promoter reporter, transcription factor profiling; actives raise or lower the signal;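 further: endpoint acts as a background internal control marker rather than a target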
# Summary of the method: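 After transient transfection of HepG2 with reporter transcription units driven by cis-regulatory promoters, cells receive test chemical for 24 h. Labeled reporter amplicons, digested with HpaI, are sized and quantified by capillary electrophoresis against DMSO.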
# [3] = ATG_DR4_LXR_CIS: Attagene CIS-FACTORIAL HepG2 Assay for human Liver X Receptor (LXR), DR4 submotif (AID 2282929); conditions: HepG2 Attagene DR4 cis-reporter, mRNA transcription; actives raise or lower the signal
# Summary of the method: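 HepG2, transient MRTU transfection, cis-element (DR4) promoter; 24 h compound exposure; total RNA → oligo(dT) RT → PCR → 6-FAM primer extension → HpaI cut → CE. Gain/loss vs DMSO, bidirectional fit.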
# [4] = biological target: Aryl hydrocarbon receptor (Homo sapiens) (UniProt P35869); test: ATG_Ahr_CIS: Attagene CIS-FACTORIAL HepG2 Assay for human Aryl Hydrocarbon Receptor (Ahr) (AID 2282930); conditions: HepG2 AhR cis-factorial reporter transcription; actives raise or lower the signal
# Summary of the method: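 Reporter mRNA levels, quantified by RT-PCR and fluorescent capillary electrophoresis, reflect endogenous AhR transcriptional activity in HepG2 cells carrying transfected cis-promoter reporter constructs. Readout at 24 h post-dose; gain or loss fitted against DMSO baseline.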
# [5] = ATG_AP_1_CIS: Attagene CIS-FACTORIAL HepG2 Assay for human Activator Protein 1 (AP-1) (AID 2282931); conditions: HepG2 Attagene cis-factorial AP-1 reporter mRNA; actives raise or lower the signal
# Summary of the method: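 Transient MRTU transfection of HepG2 → 24 h chemical treatment → RNA isolation, RT-PCR, 6-FAM labelling, HpaI digest → capillary electrophoresis. Fit: bidirectional, DMSO negative control.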
# [6] = ATG_AP_2_CIS: Attagene CIS-FACTORIAL HepG2 Assay for human Activator Protein 2 (AP-2) (AID 2282932); conditions: HepG2 AP-2 cis-reporter, Attagene transcription factor profiling; actives raise or lower the signal
# Summary of the method: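 Step one: transient transfection of HepG2 with reporter transcription units. Step two: 24 h chemical exposure. Step three: RNA extraction, RT-PCR, labelled fragment analysis by capillary electrophoresis; DMSO serves as baseline.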
# [7] = ATG_BRE_CIS: Attagene CIS-FACTORIAL HepG2 Assay for human Bone Morphogenetic Protein (BMP) Response Element (BRE) (AID 2282933); conditions: HepG2 BMP response element reporter, Attagene transcription factor profiling; actives raise or lower the signal
# Summary of the method: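 Transient MRTU transfection of human HepG2 liver cells; 24 h compound treatment; total RNA isolated, reverse-transcribed, PCR-amplified, 6-FAM labelled, HpaI-cut, capillary electrophoresis. DMSO = negative control/baseline, bidirectional fit.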
# [8] = biological target: Retinoic acid receptor alpha (Homo sapiens) (UniProt P10276); test: ATG_DR5_RAR_CIS: Attagene CIS-FACTORIAL HepG2 Assay for human Retinoic Acid Receptor Alpha (RARE), DR5 submotif (AID 2282934); conditions: HepG2 Attagene cis-factorial RARE DR5 reporter, mRNA; actives raise or lower the signal;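 on AC50: reporter responds to endogenous RAR alpha beta and gamma in HepG2 not RARA alone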
# Summary of the method: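 Reporter transcripts from a DR5-regulated unit, measured via RT-PCR plus capillary electrophoresis, reflect endogenous RAR activity in transiently transfected human HepG2 liver cells. Exposure lasted 24 h; gain or loss of signal scored against DMSO.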
# [9] = biological target: Transcription factor E2F1 (Homo sapiens) (UniProt Q01094); test: ATG_E2F_CIS: Attagene CIS-FACTORIAL HepG2 Assay for human E2F Transcription Factor 1 (AID 2282935); conditions: HepG2 Attagene cis-reporter, E2F reporter RNA transcripts; actives raise or lower the signal
# Summary of the method: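 Total RNA from 24 h-treated, reporter-transfected HepG2 cells undergoes DNase I treatment, oligo(dT) reverse transcription, PCR and 6-FAM primer extension before capillary electrophoresis.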
# [10] = ATG_E_Box_CIS: Attagene CIS-FACTORIAL HepG2 Assay for human Enhancer Box (E-box) (AID 2282936); conditions: HepG2 E-box cis-reporter transcription, actives raise or lower the signal
# Summary of the method: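 DMSO served as negative control and baseline for bidirectional fitting. Human hepatoma HepG2 cells, transiently transfected with cis-reporter constructs, were dosed 24 h; reporter mRNA read by RT-PCR and capillary electrophoresis.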
# [11] = ATG_M_61_CIS: Attagene CIS-FACTORIAL HepG2 Assay for M61 Transcription Factor (Internal Marker) (AID 2282937); conditions: HepG2 Attagene CIS-FACTORIAL M61 internal marker reporter; actives raise or lower the signal
# Summary of the method: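 Human liver HepG2, transient MRTU transfection (cis promoter elements), 24 h compound. Total RNA → oligo(dT) RT → PCR → FAM label → HpaI → CE. Internal background marker; bidirectional fitting, DMSO = baseline.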
# [12] = ATG_EGR_CIS: Attagene CIS-FACTORIAL HepG2 Assay for human Early Growth Response 1 (EGR1) (AID 2282938); conditions: HepG2 Attagene CIS-FACTORIAL EGR reporter mRNA; actives raise or lower the signal
# Summary of the method: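 Transient transfection of human HepG2 with multiple cis-regulated reporter units, chemical exposure 24 h, total RNA isolated. Reverse transcription, PCR, fluorescent labelling and capillary electrophoresis quantify reporter transcripts; activity fitted bidirectionally against DMSO.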
# [13] = ATG_Ets_CIS: Attagene CIS-FACTORIAL HepG2 Assay for human Erythroblast Transformation Specific (ETS) (AID 2282941); conditions: HepG2 ETS cis-reporter transcription, actives raise or lower the signal
# Summary of the method: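 Human HepG2 hepatoma cells were transiently transfected with promoter-driven reporter constructs and treated for 24 hours. Reporter transcripts were quantified by RT-PCR with fluorescent primer extension; bidirectional curve fitting used DMSO as reference.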
# [14] = biological target: Hepatocyte nuclear factor 3-beta (Homo sapiens) (UniProt Q9Y261); test: ATG_FoxA2_CIS: Attagene CIS-FACTORIAL HepG2 Assay for human Forkhead box A2 (FOXA2) (AID 2282942); conditions: HepG2 cis-reporter transcription factor activity, 24 h; actives raise or lower the signal
# Summary of the method: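 Transient MRTU transfection of HepG2 liver cells; 24 h treatment; total RNA → oligo(dT) RT → PCR → FAM primer extension → HpaI cut → CE. Bidirectional fit vs DMSO.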
# [15] = ATG_FoxO_CIS: Attagene CIS-FACTORIAL HepG2 Assay for human Forkhead box O (FoxO) (AID 2282943); conditions: HepG2 Attagene cis-reporter, FoxO element, mRNA; actives raise or lower the signal
# Summary of the method: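 Endogenous transcription factor activity read from multiplexed cis-promoter reporter transcripts in transiently transfected HepG2, 24 h after dosing. Reporter RNA measured via RT-PCR plus capillary electrophoresis of FAM-labeled products; gain or loss relative to DMSO.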
# [16] = ATG_GATA_CIS: Attagene CIS-FACTORIAL HepG2 Assay for human GATA Binding Protein (AID 2282944); conditions: HepG2 GATA cis-element reporter, Attagene multiplex mRNA; actives raise or lower the signal
# Summary of the method: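 Transient MRTU transfection, HepG2, 24 h compound exposure. Total RNA → oligo(dT) RT → PCR → 6-FAM primer extension → HpaI cut → CE. Bidirectional fit vs DMSO.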
# [17] = ATG_GLI_CIS: Attagene CIS-FACTORIAL HepG2 Assay for human Zinc Finger Protein GLI1 (AID 2282945); conditions: HepG2, Attagene cis-factorial reporter mRNA, GLI element; actives raise or lower the signal
# Summary of the method: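 Bidirectional curve fits relative to DMSO, using reporter mRNA levels from RT-PCR plus capillary electrophoresis. Cells were HepG2 transiently carrying cis-regulated reporter constructs, harvested 24 h after dosing.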
# [18] = ATG_M_19_CIS: Attagene CIS-FACTORIAL HepG2 Assay for M19 Transcription Factor (Internal Marker) (AID 2282939); conditions: HepG2 Attagene CIS-FACTORIAL M19 internal marker reporter; actives raise or lower the signal
# Summary of the method: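 Transfect HepG2 with MRTU reporter library → dose chemical, 24 h → isolate total RNA, reverse-transcribe with oligo(dT) → PCR, 6-FAM label, HpaI cut (2 h, 37 C) → capillary electrophoresis. Bidirectional fit vs DMSO.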
# [19] = ATG_ERE_CIS: Attagene CIS-FACTORIAL HepG2 Assay for Estrogen Response Element (ERE) (AID 2282940); conditions: HepG2 ERE cis-reporter, Attagene RNA transcript; actives raise or lower the signal
# Summary of the method: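 Transient MRTU transfection of human HepG2; cis-element promoters; 24 h dosing; total RNA → RT (oligo dT) → PCR → 6-FAM primer extension → HpaI digest → CE fluorescence. Bidirectional fit, DMSO baseline.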
# Chain of Aryl hydrocarbon receptor (Homo sapiens) (P35869 whole entry, looked up): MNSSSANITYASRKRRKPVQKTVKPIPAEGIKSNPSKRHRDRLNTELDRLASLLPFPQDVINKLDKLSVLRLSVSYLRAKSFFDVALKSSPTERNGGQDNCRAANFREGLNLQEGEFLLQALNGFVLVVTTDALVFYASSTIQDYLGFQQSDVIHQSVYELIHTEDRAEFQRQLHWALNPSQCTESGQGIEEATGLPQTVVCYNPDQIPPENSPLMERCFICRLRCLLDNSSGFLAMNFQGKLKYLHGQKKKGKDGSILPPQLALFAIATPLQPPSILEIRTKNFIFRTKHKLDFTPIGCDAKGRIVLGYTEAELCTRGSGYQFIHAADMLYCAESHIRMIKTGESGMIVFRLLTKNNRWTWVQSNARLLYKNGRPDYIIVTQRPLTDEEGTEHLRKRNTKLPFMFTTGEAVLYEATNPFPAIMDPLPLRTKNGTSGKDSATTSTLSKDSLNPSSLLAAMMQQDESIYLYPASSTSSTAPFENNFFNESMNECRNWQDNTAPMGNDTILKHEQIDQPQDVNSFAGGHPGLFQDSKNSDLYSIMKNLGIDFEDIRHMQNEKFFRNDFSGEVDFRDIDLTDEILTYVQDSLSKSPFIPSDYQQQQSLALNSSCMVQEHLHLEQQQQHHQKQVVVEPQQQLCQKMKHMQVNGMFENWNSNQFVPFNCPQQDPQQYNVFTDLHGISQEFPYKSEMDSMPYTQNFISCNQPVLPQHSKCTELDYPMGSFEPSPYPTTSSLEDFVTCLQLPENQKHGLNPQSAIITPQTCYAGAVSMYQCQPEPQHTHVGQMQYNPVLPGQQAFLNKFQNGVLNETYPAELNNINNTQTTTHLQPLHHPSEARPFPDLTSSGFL
# Chain of CCAAT/enhancer-binding protein beta (Homo sapiens) (P17676 whole entry, looked up, the tested form may be a part): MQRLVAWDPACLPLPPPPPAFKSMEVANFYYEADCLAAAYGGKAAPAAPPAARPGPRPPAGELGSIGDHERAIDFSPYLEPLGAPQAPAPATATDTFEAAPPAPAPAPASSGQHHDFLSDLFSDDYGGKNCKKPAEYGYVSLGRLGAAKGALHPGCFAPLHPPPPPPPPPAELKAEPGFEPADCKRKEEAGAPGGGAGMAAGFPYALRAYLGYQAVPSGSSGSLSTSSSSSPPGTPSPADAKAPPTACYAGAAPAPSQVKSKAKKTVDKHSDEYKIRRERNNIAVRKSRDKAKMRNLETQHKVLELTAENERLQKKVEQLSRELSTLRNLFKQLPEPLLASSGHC
# Chain of Retinoic acid receptor alpha (Homo sapiens) (P10276 whole entry, looked up): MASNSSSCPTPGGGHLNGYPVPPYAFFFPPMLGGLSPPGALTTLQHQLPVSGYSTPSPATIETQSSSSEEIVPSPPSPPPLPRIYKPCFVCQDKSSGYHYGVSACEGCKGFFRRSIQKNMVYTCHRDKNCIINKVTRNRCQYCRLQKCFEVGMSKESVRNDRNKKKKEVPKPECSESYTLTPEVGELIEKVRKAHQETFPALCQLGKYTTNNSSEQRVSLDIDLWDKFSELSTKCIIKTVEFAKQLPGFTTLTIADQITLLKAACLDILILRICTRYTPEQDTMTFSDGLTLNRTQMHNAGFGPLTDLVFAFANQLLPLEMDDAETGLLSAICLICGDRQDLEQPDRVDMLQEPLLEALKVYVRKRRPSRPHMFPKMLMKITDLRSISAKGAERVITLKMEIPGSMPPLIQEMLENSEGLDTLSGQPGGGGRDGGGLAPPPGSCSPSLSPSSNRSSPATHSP
# Chain of Transcription factor E2F1 (Homo sapiens) (Q01094 whole entry, looked up): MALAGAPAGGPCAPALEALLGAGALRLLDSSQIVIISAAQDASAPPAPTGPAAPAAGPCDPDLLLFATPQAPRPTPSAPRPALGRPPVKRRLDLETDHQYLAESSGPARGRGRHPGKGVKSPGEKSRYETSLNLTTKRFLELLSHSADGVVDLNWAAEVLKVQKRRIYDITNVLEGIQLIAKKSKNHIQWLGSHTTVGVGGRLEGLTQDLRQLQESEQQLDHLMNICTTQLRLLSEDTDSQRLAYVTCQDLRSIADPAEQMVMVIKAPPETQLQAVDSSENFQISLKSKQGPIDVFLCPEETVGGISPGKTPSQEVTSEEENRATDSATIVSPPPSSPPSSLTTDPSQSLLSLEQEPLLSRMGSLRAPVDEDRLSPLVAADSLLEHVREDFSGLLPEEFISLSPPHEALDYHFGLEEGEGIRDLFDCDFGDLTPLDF
# Chain of Hepatocyte nuclear factor 3-beta (Homo sapiens) (Q9Y261 whole entry, looked up): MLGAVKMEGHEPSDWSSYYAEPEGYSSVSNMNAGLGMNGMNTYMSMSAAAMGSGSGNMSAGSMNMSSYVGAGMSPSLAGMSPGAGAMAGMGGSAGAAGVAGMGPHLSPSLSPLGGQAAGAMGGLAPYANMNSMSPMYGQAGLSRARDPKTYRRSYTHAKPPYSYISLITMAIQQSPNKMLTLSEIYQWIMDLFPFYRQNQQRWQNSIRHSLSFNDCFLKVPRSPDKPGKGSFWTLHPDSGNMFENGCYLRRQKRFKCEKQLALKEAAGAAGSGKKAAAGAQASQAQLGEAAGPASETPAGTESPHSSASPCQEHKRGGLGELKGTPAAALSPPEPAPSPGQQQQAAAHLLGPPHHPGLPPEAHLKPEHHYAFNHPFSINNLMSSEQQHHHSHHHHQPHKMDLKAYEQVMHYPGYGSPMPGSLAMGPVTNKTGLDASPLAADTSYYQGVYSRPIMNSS
compound,measurement,setting,value
CCCCOC(=O)c1ccc(O)cc1,AC50,[1],100 µM (active)
same,outcome,[1],inactive
same,outcome,[2],inactive
same,AC50,[3],169 µM (active)
same,outcome,[3],inactive
same,outcome,[4],inactive
same,outcome,[5],inactive
same,AC50,[6],136 µM (active)
same,outcome,[6],inactive
same,AC50,[7],166 µM (active) [middle of 4 runs]
same,outcome,[8],inactive
same,outcome,[9],inactive
same,AC50,[10],138 µM (active)
same,outcome,[10],inactive
same,outcome,[11],inactive
same,AC50,[12],97.1 µM (active)
same,outcome,[12],inactive
same,AC50,[13],157 µM (active)
same,outcome,[13],inactive
same,outcome,[14],inactive
same,outcome,[15],inactive
same,AC50,[16],164 µM (active)
same,outcome,[16],inactive
same,AC50,[17],125 µM (active)
same,outcome,[17],inactive
CCCCOC(=O)CC(CC(=O)OCCCC)(OC(C)=O)C(=O)OCCCC,outcome,[1],inactive
same,outcome,[2],inactive
same,AC50,[3],23.4 µM (active)
same,outcome,[3],inactive
same,outcome,[4],inactive
same,outcome,[5],inactive
same,outcome,[6],inactive
same,AC50,[7],42.6 µM (active)
same,outcome,[7],inactive
same,outcome,[9],inactive
same,outcome,[10],inactive
same,outcome,[11],inactive
same,outcome,[12],inactive
same,outcome,[18],inactive
same,outcome,[13],inactive
same,outcome,[14],inactive
same,outcome,[15],inactive
same,outcome,[16],inactive
same,outcome,[17],inactive
CCCCCCCC[Si](OCC)(OCC)OCC,AC50,[1],65.7 µM (active)
same,outcome,[1],inactive
same,AC50,[2],62.9 µM (active) [middle of 4 runs]
same,AC50,[3],126 µM (active) [middle of 4 runs]
same,outcome,[4],inactive
same,AC50,[5],70.2 µM (active) [middle of 4 runs]
same,outcome,[6],inactive
same,AC50,[7],159 µM (active)
same,outcome,[7],inactive
same,AC50,[9],153 µM (active)
same,outcome,[9],inactive
same,AC50,[10],48.4 µM (active)
same,outcome,[10],inactive
same,outcome,[11],inactive
same,outcome,[12],inactive
same,AC50,[13],100 µM (active) and 75.6 µM (active)
same,outcome,[13],inactive
same,outcome,[14],inactive
same,outcome,[15],inactive
same,outcome,[16],inactive
same,AC50,[17],162 µM (active)
same,outcome,[17],inactive
CCOC(=O)O[C@H](C)OC(=O)c1ccc2c(c1)cc(C(=O)NC1CCN(C(C)C)CC1)n2Cc1cc(-c2ccc(Cl)s2)on1,outcome,[1],inactive
same,outcome,[2],inactive
same,outcome,[3],inactive
same,outcome,[4],inactive
same,outcome,[5],inactive
same,outcome,[6],inactive
same,outcome,[7],inactive
same,AC50,[8],42.2 µM (active)
same,outcome,[9],inactive
same,outcome,[10],inactive
same,outcome,[11],inactive
same,outcome,[12],inactive
same,outcome,[18],inactive
same,AC50,[19],33 µM (active)
same,outcome,[13],inactive
same,outcome,[14],inactive
same,outcome,[15],inactive
same,outcome,[16],inactive
same,outcome,[17],inactive
Cc1cccc2ccccc12,outcome,[1],inactive
same,outcome,[2],inactive
same,outcome,[3],inactive
same,outcome,[4],inactive
same,outcome,[5],inactive
same,outcome,[6],inactive
same,outcome,[7],inactive
same,outcome,[8],inactive
same,outcome,[9],inactive
same,outcome,[10],inactive
same,outcome,[11],inactive
same,outcome,[12],inactive
same,outcome,[18],inactive
same,AC50,[19],76.8 µM (active)
same,outcome,[19],inactive
same,outcome,[13],inactive
same,outcome,[14],inactive
same,outcome,[15],inactive
same,outcome,[16],inactive
same,outcome,[17],inactive
CCCC(=O)OCCC(C)C,outcome,[1],inactive
same,outcome,[2],inactive
same,outcome,[3],inactive
same,outcome,[4],inactive
same,outcome,[5],inactive
same,outcome,[6],inactive
same,outcome,[7],inactive
same,outcome,[8],inactive
same,outcome,[9],inactive
same,outcome,[10],inactive
same,outcome,[11],inactive
same,outcome,[12],inactive
same,outcome,[18],inactive
same,outcome,[19],inactive
same,AC50,[13],26.8 µM (active)
same,outcome,[14],inactive
same,outcome,[15],inactive
same,outcome,[16],inactive
same,outcome,[17],inactive
